Most compounds without a hit are left out; they make up all but 2.8% or so of the library.
HepG2 viability: HepG2 cytotoxicity, counter-screen for TGF-b inhibitors; HepG2 CAGA-GFP viability, ATP luminescence, 18 h; Potency, µM (top dose mostly 46.1 µM), for the others: top-dose activity change, negative = cytotoxicity, hits mostly cytotoxic; 0.76% of 410,000 active
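CellTiter-Glo luminescence gave cytotoxicity after 18 hours at 37 degrees C. The cells were HepG2 CAGA-GFP in 1% FBS DMEM, stimulated with 500 pg/mL TGF-beta after compound addition. %Activity was normalised to no-cell wells (complete cell-killing) and DMSO (no toxicity), and curves were fitted and classified.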
ATXN2 expr inh: inhibitors of ATXN2 expression; AID 1745845; 0.72% of 360,000 active; Potency, µM (titrated, usually from 57 µM), without a hit: at the highest dose activity change, negative = inhibition, actives largely listed as inhibitors; HEK-293 ATXN2-luciferase reporter, luminescence, 24 h; further: on the % scale 0 is the no-effect control and ±100 the full control effect; nearly all actives have a fitted effect of over 55% in size
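qHTS (up to 57 uM final) was run with 24 h compound exposure of reporter cells at 37 °C. Each well was multiplexed: SteadyGlo luminescence measured ATXN2-luciferase expression after a fluorogenic Gly-Phe-AFC viability readout (25 uM final).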
HttQ103 aggreg: inhibitors of mutant huntingtin aggregate formation in PC12 cells; 1.1% of 220,000 active; PC12 HttQ103-GFP aggregates, Acumen cytometry, 40 h; Potency, µM (doses to about 46.1 µM), for inactives: at the highest dose activity change, negative = inhibition, actives largely listed as inhibitors; further: on the % scale 0 is the no-effect control and ±100 the full control effect; nearly all actives have a fitted effect of over 60% in size
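PC12 cells stably carrying ecdysone-inducible HTT exon 1 Q103–GFP were induced with tebufenozide (100 nM final) and treated with library compounds in titration. GFP aggregates in lysates were counted by laser scanning cytometry.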
S2 tox: viability counter-screen for ATXN expression inhibitors. S2 cells (HEK-293 line with an ATXN2-luciferase reporter) viability, CellTiter-Fluor protease fluorescence, 24 h. Potency, µM (doses to about 56.7 µM), most hits filed as cytotoxic. 0.49% of 400,000 active. AID 651635; further: nearly all actives have a fitted effect of over 40% in size
HTT cytoprotect: cytoprotection in Huntington HTT-Q103 PC12 cell model; PC12 HTT-Q103 induced, cytoprotection, ATP luminescence, 40 h; AID 1471; 0.14% of 230,000 active; Potency, µM (highest dose often 56.4 µM), inactives show cytoprotection (ATP increase), usual class: activators; further: % of control where 0% means no effect; nearly all actives have a fitted effect of over 45% in size
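Quantitative HTS on tebufenozide-induced (100 nM) PC12 cells expressing HTTQ103 exon 1–GFP; compounds tested as a concentration series; survival measured via cellular ATP.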
TGFb SMAD3 inh: inhibitors of TGF-b signaling; HepG2 CAGA-GFP TGF-b/SMAD3 reporter, GFP fluorescence, 18 h; TGF-beta stimulated, 500 pg/mL final; Potency, µM (titrated, usually from 46.1 µM), for the others: at the top dose activity, negative = inhibition, actives largely listed as inhibitors; 1.2% of 410,000 active; further: on the % scale 0 is the no-effect control and ±100 the full control effect; nearly all actives have a fitted effect of over 65% in size
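HEPG2 CAGA-GFP, 1000 cells/well; 2 h settle, 37 C; cpd via pin tool; TGF-b 500 pg/mL final; 18 h, 37 C; GFP imaging ex488/em500-530; %Activity normalised to -TGF-b and +DMSO controls; CRC fit, curve class.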
The depositor's hits bear a star; i = inactive; ? = inconclusive; . = no result given; ! = not confirmed by another sample; [ ] = dose if it differs, or a comment. The call rests on the fitted dose curve; in most records, active means well fitted curve in the direction sought with a large enough effect; inconclusive means small, poorly fitted or top-dose-only effect, or another doubt; inactive means no such curve, though single readings can be large; an effect the other way counts as inactive or inconclusive. Potency means the concentration at half of the fitted maximal effect.

SMILES	HepG2 viability	ATXN2 expr inh	HttQ103 aggreg	S2 tox	HTT cytoprotect	TGFb SMAD3 inh
Nc1ccc(N2CCN(CCCCN3C(=O)C4CCCN4C3=O)CC2)cc1 (stereo unspecified)	-4%	-16%	11%	18µM*	.	0%
C#CCN(C[C@H]1[C@H](OC(=O)NCC2CCCCC2)[C@H](OC(=O)NCC2CCCCC2)C[C@@H](C(=O)OC)[C@H]1C(=O)OC)S(=O)(=O)c1ccc(C)cc1	-29%	-9%	.	?	.	-1%
Cc1ccc(-c2c(C(=O)Nc3ccccc3F)oc(=O)c3ccccc23)cc1	-3%	2%	.	i	.	-8%
O=C1c2ccccc2C(=O)c2c1ccc(N1C(=O)c3ccccc3C1=O)c2-c1c(N2C(=O)c3ccccc3C2=O)ccc2c1C(=O)c1ccccc1C2=O	.	.	.	.	-7%[10 µM]	.
CC(=O)Oc1ccccc1C(=O)Nc1ccccc1	-15%	15%	.	i	.	0%
NC(=S)N/N=C/c1ccccc1OC(=O)/C=C/c1ccccc1	4µM*	1.8µM*	.	?	.	7.1µM*
COc1ccc(-c2nc3c(c4c2C[C@H](c2ccccc2)OC4)CN(C(=O)Nc2cccc(C#N)c2)CC3)c(C)c1	.	.	.	.	-5%[10 µM]	.
CC(C)c1ccc(/C=N/NC(=O)c2ccccn2)cc1	-22%	13µM*	9%[9.22 µM]	i	-63%[10 µM]	3%
O=C(/C=C/c1ccc(Cl)cc1)c1cccnc1	-32%	?	15%[9.22 µM]	?	-29%	?
Cc1ccc(-n2c(SCc3ccccc3F)nc3[nH]ncc3c2=O)cc1C	-113%	?	.	?	.	?
Cc1cc(C(=O)Nc2ccccc2-c2nc(CNC(=O)c3ccc(F)cc3F)c(C)o2)c(C)o1	.	.	.	i	.	.
Cc1ccc2nc(N(Cc3cccnc3)C(=O)C3CCCCC3)sc2c1	-4%	.	.	.	.	-1%
CC(C)=CCc1c2c(c3occ(-c4ccc(O)cc4)c(=O)c3c1O)C=CC(C)(C)O2	10µM*	?	?	.	-287%	7.9µM*
COc1ccc(NC(=O)c2ccc3oc(=O)c(S(=O)(=O)c4ccc(F)cc4)cc3c2)cc1OC	-73%	-25%	.	?	.	11µM*
Cc1ccc(-c2cn3c(n2)sc2cc(C(=O)NCCCN4CCCCCC4)ccc23)cc1	10µM*	.	.	.	.	-101%
Cc1ccc2c(c1)Oc1ccc(NC(=O)CCl)cc1C(=O)N2	8.9µM*	?	25µM*	10µM*	-12%[10 µM]	14µM*
COC(=O)C1=C(C(=O)OC)[C@@H]2N(C)c3ccccc3[C@@]23C[C@@H](CO)N(C(=O)c2cc(C)oc2C)C3=N1	.	.	.	.	-6%[10 µM]	.
Cc1cc(Cl)ccc1OCC(=O)N1CCOc2ccc(CN3C[C@@H](C)O[C@@H](C)C3)cc2C1	.	.	.	i	.	.
O=C(O)c1ccc(N=NNc2cccc([N+](=O)[O-])c2)cc1	-7%	35%	5%	i	-44%	1%
COc1ccc(-c2nc(N=Nc3ccc(O)cc3)n[nH]2)cc1	3%	-8%	-19%	8.9µM*	3%[10 µM]	-11%
O=C(c1ccccc1)c1nn(-c2ccccc2)c(=O)cc1C(F)(F)F	1%	?	18%	i	-11%	1%
Cc1ccc(Cl)cc1NC(=O)CC(O)(C(F)(F)F)C(F)(F)F	-36%	?	16µM*	?	-21%	13µM*
CC1(C)CC(C(=O)N2CCOc3ccc(CN4CCC(Oc5cccnc5)CC4)cc3C2)CCO1 (stereo unspecified)	.	.	.	i	.	.
Cc1cccc(CCNC(=O)C2CCCN(c3ncnc4c3nc3n4CCCCC3)C2)c1 (stereo unspecified)	-22%	-18%	.	i	.	-19%
CCOc1ccc(NC(=O)CN2CC(c3ccccc3)CC2=O)cc1 (stereo unspecified)	-1%	8%	-8%	i	14%[10 µM]	12%
SMILES	HepG2 viability	ATXN2 expr inh	HttQ103 aggreg	S2 tox	HTT cytoprotect	TGFb SMAD3 inh
CC(C)(C[C@@]1(C)NC(=O)NC1=O)OCc1ccccc1	.	.	.	.	12%[10 µM]	.
CC(N)c1csc(Nc2ccc(S(C)(=O)=O)cc2)n1 (stereo unspecified)	3%	13%	.	i	.	-14%
CCOC(=O)C1=C[C@@H](C(C)(C)C)N(S(=O)(=O)c2ccc(C)cc2)[C@H]1c1ccc(OC)cc1	-16%	0%	.	i	.	?
COc1ccc2nc(N=Nc3ccc(O)c4ccccc34)sc2c1	-12%	14µM*	?	14µM*	15%[10 µM]	?
N#Cc1c(NCCN)nc(-c2ccco2)c2c1CCCC2	-29%	13µM*	-12%	i	-8%	?
Cn1cc(-c2ccc3nnc(C(F)(F)c4ccc5ncccc5c4)n3n2)cn1	.	-23%	.	.	.	.
C#CCOCCOCCOCCNc1nc(N2CCN(C(=O)CCCCCCCCCCNC(=O)[C@H](CCCCN)n3cc(CCCC(=O)O)nn3)CC2)nc(N2CCN(C(=O)CCCCCCCCCCNC(=O)[C@@H]([C@H](C)O)n3cc(C)nn3)CC2)n1	-3%	3%	.	i	.	11µM*
COc1ccc(C(=O)Nc2ccc(N3CCN(C)CC3)cc2)cc1	-4%	.	.	?	.	-3%
COc1ccc(OCc2cccc(C(=O)Nc3cc(C)on3)c2)cc1	-12%	2.2µM*	-5%	i	-22%[10 µM]	?
Cc1ccc(Nc2c(-c3ccccn3)nc3ccc(C)cn23)cc1	-7%	.	11µM*	?	-44%[10 µM]	?
Cc1nc2ccc(NC(=O)c3ccc(S(=O)(=O)N(C)c4ccccc4)cc3)cc2s1	1%	30µM*	?	?	1%[10 µM]	?
COc1ccc2c(c1)c(=O)c(C(=O)c1ccc(C)cc1)cn2Cc1ccccc1F	-34%	?	.	25µM*	.	?
CCC[C@@H]1C[C@@H](C(=O)N[C@@H]([C@H]2O[C@H](SC)[C@H](OP(=O)(O)O)[C@@H](O)[C@H]2O)[C@H](C)Cl)N(C)C1	.	.	.	i	.	.
CSC1(SC2=NCCN2)SC2(NCCN2)S1	-15%	?	.	?	29%[10 µM]	13µM*
O=[N+]([O-])c1ccc(Nc2nc(NCCN3CCOCC3)nc(Nc3ccc(I)cc3)n2)cc1	-44%	.	.	.	.	6%
CCN1CCN(CCCNC(=O)c2ccc3c(c2)NC(=O)/C(=C\c2cccc(C)c2)S3)CC1	13µM*	.	.	?	.	?
CN1CCN(Cc2c(O)ccc3occ(C(=O)c4ccccc4)c23)CC1	-29%	-9%	-5%	?	2%[10 µM]	-1%
N=c1c2c(ncn1CCCO)Oc1c(ccc3ccccc13)C2c1ccccc1 (stereo unspecified)	-118%	.	13%[9.22 µM]	14µM*	-19%[10 µM]	?
Cc1cc2c(C)cc(=O)[nH]c2cc1NC(=O)CCl	-66%	.	-7%[9.22 µM]	11µM*	1%[10 µM]	?
O=C(O)C(=O)Nc1cccc(C2=NN=N[N]2)c1	.	-5%	.	i	.	.
